# Pf Dd2 growth – P. falciparum Dd2 growth inhibition; SYBR Green, 72 h; hits give low values; activity change, % at 10 µM; 94,000 compounds, 2.3% hits; in the data active = activity change below about -80%
# C diff HTS – blocks growth of Clostridium difficile; Clostridium difficile clinical isolate growth, OD600, 24 h; hits give low values; growth activity, negative = inhibition, % at 16 µg/mL (by protocol); 86,000 compounds, 0.25% hits; AID 1259249;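 active = mean growth activity at or below -80% and every replicate also at or below -80%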;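 note: 0% = DMSO wells and -100% = levofloxacin 16 µg/mL wells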
# T cruzi growth – T. cruzi proliferation inhibition; T. cruzi beta-gal in NIH3T3, GalScreen luminescence, 90 h; inhibition, % at 8.34 µM; 77,000 compounds, 5.9% hits; AID 624255;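 active = mean inhibition above about 93%, with at least 55% of replicates each passing it, limit read from the data, passing the limit was not always enough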
# Starred values were filed as active, the others as inactive; nt = not tested or not shown; ! = a repeat was not active. Rows were chosen to be rich in hits. Some 6.7% of all compounds tested hit in one or more screens of this group.
SMILES,Pf Dd2 growth,C diff HTS,T cruzi growth
C[C@@H]1CCCCO[C@@H](CN(C)Cc2ccccc2)[C@@H](C)CN([C@H](C)CO)C(=O)c2cc(NC(=O)CCCCCC(=O)Nc3ccccc3N)ccc2O1,-84.5*,-7.6,nt
C[C@@H]1CN([C@H](C)CO)C(=O)c2cccc(NC(=O)CCCCCC(=O)Nc3ccccc3N)c2O[C@H]1CN(C)Cc1ccncc1,-18.9,-3.1,nt
C[C@@H]1CN([C@@H](C)CO)C(=O)c2cc(NC(=O)Nc3ccccc3)ccc2O[C@@H](C)CCCCO[C@@H]1CN(C)C(=O)Nc1cccc2ccccc12,-84.4*,3.7,23.8
O=C(Nc1ccc(Cl)c(Cl)c1)N[C@@H]1CC[C@@H](CCn2cc(C3CCCCC3)nn2)O[C@@H]1CO,-87.5*,nt,20.3
CC=Cc1ccc2n(c1=O)C[C@@H]1[C@@H](CO)[C@H](C(=O)NCCC)[C@H]2N1CC1CCOCC1 (mixture of isomers),34.6,-0.9,19.1
CO[C@@H]1CN(C)C(=O)c2cc(NC(=O)Nc3ccc(C(F)(F)F)cc3)ccc2OC[C@H](C)NC[C@H]1C,-88.6*,nt,-132.0
O=C(C[C@H]1C=C[C@H](NC(=O)C2CC2)[C@@H](CO)O1)Nc1nccs1,-15.9,nt,-48.3
C[C@@H]1CN([C@H](C)CO)S(=O)(=O)c2ccc(C3=CCCCC3)cc2O[C@@H]1CN(C)CC1CC1,-50.0,nt,66.8
COc1ccccc1-c1ccc([C@H]2[C@@H](CO)N(C(=O)C3CCCCC3)[C@H]2C#N)cc1,6.2,2.7,74.4
CC(=O)N(C)C[C@@H]1Oc2cc(C3=CCCCC3)ccc2S(=O)(=O)N([C@@H](C)CO)C[C@H]1C,-6.2,nt,20.2
C[C@H](CO)N1C[C@H](C)[C@@H](CN(C)S(=O)(=O)c2cccc(F)c2)Oc2ncc(C#CC3CCCCC3)cc2C1=O,-31.4,7.2,nt
C[C@H](CO)N1C[C@H](C)[C@H](CN(C)C(=O)C2CCC2)Oc2ncc(C#Cc3cccc(F)c3)cc2C1=O,-49.9,2.2,-90.6
COc1ccccc1-c1ccc([C@@H]2[C@@H](C#N)N(C(=O)c3cccc(F)c3)[C@@H]2CO)cc1,-36.8,9.8,68.0
C[C@H]1CN([C@@H](C)CO)S(=O)(=O)c2ccc(C3=CCCC3)cc2O[C@H]1CN(C)S(C)(=O)=O,2.5,nt,24.2
CO[C@H]1CN(C)C(=O)c2cc(NS(C)(=O)=O)ccc2OC[C@H](C)N(C(=O)C2CCCCC2)C[C@H]1C,nt,nt,91.8
O=C1C2C=C(I)[C@H](C[C@@H]2OCCCCCCO)[C@@]12CO2,nt,-6.2,nt
CCCC#Cc1ccc2c(c1)O[C@@H](CN(C)C(=O)CC1CC1)[C@@H](C)CN([C@H](C)CO)S2(=O)=O,-49.1,-4.2,72.6
COc1ccc(-c2ccccc2[C@@H]2[C@H](C#N)N(C(=O)C3CCCC3)[C@H]2CO)cc1,13.5,5.6,nt
Cc1noc(C)c1NC(=O)Nc1ccc2c(c1)C(=O)N([C@H](C)CO)C[C@H](C)[C@@H](CN(C)C(=O)Nc1ccc(C(F)(F)F)cc1)OCCCC[C@H](C)O2,-76.7,-0.1,70.0
O=C(C[C@H]1CC[C@H]2[C@@H](COC[C@@H](O)CN2S(=O)(=O)c2ccc(Cl)cc2)O1)NCCN1CCCC1,4.6,6.0,-6.6
C[C@@H]1CN([C@@H](C)CO)C(=O)c2cccc(NC(=O)c3ccncc3)c2O[C@@H]1CN(C)C(=O)NC1CCCCC1,0.3,-3.2,54.2
COc1ccc(S(=O)(=O)N(C)C[C@H]2OCCCC[C@H](C)Oc3ccc(NS(=O)(=O)c4ccc(Cl)cc4)cc3C(=O)N([C@H](C)CO)C[C@@H]2C)cc1,-87.2*,1.5,nt
C[C@@H]1CN([C@@H](C)CO)C(=O)c2cccc(NC(=O)CCCCCC(=O)Nc3ccccc3N)c2O[C@H]1CN(C)CC1CC1,-84.7*,-2.5,nt
C[C@@H]1CN([C@H](C)CO)C(=O)c2c(c3ccccc3n2C)-c2ccccc2CO[C@@H]1CN(C)Cc1cccc(O)c1,-88.1*,-5.7,nt
COc1ccc2c3c([nH]c2c1)[C@@H](CO)N(Cc1ccccn1)CC31CCN(C(C)=O)CC1,-2.9,0.8,nt
C[C@@H]1CN([C@H](C)CO)C(=O)c2cc(C#Cc3ccccn3)cnc2O[C@@H]1CN(C)Cc1cncnc1,17.0,-1.0,77.7
COc1cccc(C#Cc2cnc3c(c2)C(=O)N([C@H](C)CO)C[C@@H](C)[C@@H](CN(C)C(=O)C2CCOCC2)O3)c1,-42.0,-1.3,nt
C[C@@H]1CN([C@H](C)CO)C(=O)c2cc(NC(=O)c3ccccc3)ccc2O[C@@H](C)CCCCO[C@@H]1CN(C)C(=O)Nc1cccc2ccccc12,-88.5*,8.3,61.6
C[C@@H]1CCCCO[C@H](CN(C)C(=O)CCCN(C)C)[C@H](C)CN([C@@H](C)CO)C(=O)c2cc(NC(=O)Nc3ccc(C(F)(F)F)cc3)ccc2O1,-88.0*,nt,62.0
CCCNC(=O)N1CC2(CCN(S(=O)(=O)c3cccc(OC)c3)CC2)c2c(n(C)c3cc(OC)ccc23)[C@@H]1CO,-65.3,-8.9,nt

# Source: PubChem (Broad Institute)
